Measured values as given in PubChem BioAssay (EPA / NIEHS).
Records with an inconclusive call do not appear. Calls of active or inactive are those of the source. How the source made its calls, unless noted: active means hit-call score of the fitted dose curve at least 0.9, where 1 is the maximum; inactive means score below 0.9.

Tests used:
[1] = CCTE_Mundy_HCI_Cortical_Synap_Neur_Matur_NeuriteLength: CCTE's Synaptogenesis and Neurite Maturation Assay in rat cortical cells for Neurite Length, Mundy Lab (AID 2284214)
Procedure, shortened: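 Rat primary cortical cultures, AraC added DIV 5, dosed DIV 7 through DIV 12 […]. Fixed, MAP2/synaptophysin immunostained with Hoechst; neurite length by high-content imaging, fitted in positive direction versus DMSO.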

[2] = CCTE_Mundy_HCI_Cortical_Synap_Neur_Matur_NeuriteSpotCountPerNeuron: CCTE's Synaptogenesis and Neurite Maturation Assay in rat cortical cells for Neurite Spot Count per Neuron Count, Mundy Lab (AID 2284215)
Procedure, shortened: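 Developing rat cortical neurons, with glia suppressed by AraC, are exposed to chemicals from DIV 7 to DIV 12. Automated fluorescence imaging of MAP2-labelled neurites and synaptophysin puncta yields a count per neuron, normalised against DMSO wells.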

[3] = CCTE_Mundy_HCI_Cortical_Synap_Neur_Matur_SynapseCount: CCTE's Synaptogenesis and Neurite Maturation Assay in rat cortical cells for Synapse Count, Mundy Lab (AID 2284218)
Procedure, shortened: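 Rat primary cortical cultures, AraC at DIV 5, chemical dosing DIV 7 to DIV 12 (288.33 h). Fixed cells stained for MAP2, synaptophysin and Hoechst; synapses per neuron counted by high-content imaging, loss of signal versus DMSO.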

[4] = CCTE_Mundy_HCI_hN2_NOG_NeuriteCount: CCTE's Neurite Outgrowth Assay in human hN2 cells for Neurite Count, Mundy Lab (AID 2284219; active means hit-call score of the fitted dose curve at least 0.9, where 1 is the maximum)
Procedure, shortened: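 In this morphology assay, hNP1-derived neurons received test chemical 2 h post-plating and were fixed two days later in warm paraformaldehyde/sucrose containing Hoechst 33342. Neurites, labelled by rabbit anti-βIII-tubulin (1:800) and Alexa Fluor-488 (1:500), were counted automatically.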

[5] = CCTE_Mundy_HCI_hN2_NOG_NeuronCount: CCTE's Neurite Outgrowth Assay in human hN2 cells for Neuron Count, Mundy Lab (AID 2284221; active means hit-call score of the fitted dose curve at least 0.9, where 1 is the maximum)
Procedure, shortened: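 Read-out is the number of betaIII-tubulin-positive neurons imaged by automated high-content analysis, with DMSO as negative control.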

[6] = CCTE_Mundy_HCI_Cortical_Synap_Neur_Matur_CellBodySpotCount: CCTE's Synaptogenesis and Neurite Maturation Assay in rat cortical cells for Cell Body Spot Count, Mundy Lab (AID 2284223)
Procedure, shortened: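 Chemicals were applied to AraC-treated rat primary cortical cells at DIV 7 and measured at DIV 12. Fixed cells were labelled for MAP2, synaptophysin and nuclei, and high-content imaging gave cell body synaptophysin spot counts per neuron relative to DMSO.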

[7] = CCTE_Mundy_HCI_Cortical_NOG_BPCount: CCTE's Neurite Outgrowth Assay in rat cortical cells for Branch Point Count, Mundy Lab (AID 2284237)
Procedure, shortened: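 Measured 50.33 h after dosing, this morphology endpoint uses rat primary cortical cultures labelled for betaIII-tubulin. Branch points are quantified by high-content imaging, with DMSO as negative control and baseline.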

[8] = CCTE_Mundy_HCI_hNP1_Casp3_7: CCTE's Caspase-Glo 3/7 Assay in human neuroprogenitor cells for Apoptosis, Mundy Lab (AID 2284240)
Procedure, shortened: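 Apoptosis is scored by activated caspase-3/7 luminescence in WA09-derived neural progenitor cells, measured 26.5 h after chemical dosing. Values represent gain of signal relative to DMSO vehicle.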

[9] = CCTE_Mundy_HCI_hNP1_CellTiter: CCTE's Cell Titer-Glo 2 Assay in human neuroprogenitor cells for Viability, Mundy Lab (AID 2284241; active means hit-call score of the fitted dose curve at least 0.9, where 1 is the maximum)
Procedure, shortened: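 Human neural progenitor cells (hNP1, WA09-derived) were plated on poly-L-ornithine/laminin and grown 40 to 44 hours at 37 °C, 5% CO2 before chemical addition. Twenty-four hours later, ATP was measured by CellTiter-Glo luminescence; loss of signal versus DMSO indicates reduced viability.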

[10] = CCTE_Mundy_HCI_Cortical_Synap_Neur_Matur_NeuronCount: CCTE's Synaptogenesis and Neurite Maturation Assay in rat cortical cells for Neuron Count, Mundy Lab (AID 2284242; active means hit-call score of the fitted dose curve at least 0.9, where 1 is the maximum)
Procedure, shortened: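 Rat primary cortical cells, AraC added at DIV 5, dosed with media change from DIV 7 to DIV 12. Fixed, Hoechst-stained and immunolabelled for MAP2 and synaptophysin; neuron number counted by high-content imaging, loss fitted versus DMSO.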

[11] = IUF_NPC2c_oligodendrocyte_migration_120hr: Leibniz Research Institute for Environmental Medicine (IUF) 120-hour Neural Progenitor Cell Migration Assay for Oligodendrocyte Migration (NPC2c) (AID 2284297);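 further: O4-positive oligodendrocyte migration distance divided by radial glia migration distance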
Procedure, shortened: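 Using fetal brain neural progenitor spheres differentiating in N2 medium at 37C, compounds were present for 120 h. Oligodendrocyte migration distance, normalized to radial glia migration, was measured from imaged O4 staining.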

[12] = IUF_NPC2a_radial_glia_migration_120hr: Leibniz Research Institute for Environmental Medicine (IUF) 120-hour Neural Progenitor Cell Migration Assay for Radial Glia Migration (NPC2a) (AID 2284298)
Procedure, shortened: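 Exposure of 0.3 mm primary hNPC spheres runs day 0 to 120 h with a half-volume medium change at day 3. Fixed cells get Hoechst staining; high-content analysis of nuclear positions yields radial glia migration distance per well, compared against DMSO controls.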

[13] = IUF_NPC2b_neuronal_migration_120hr: Leibniz Research Institute for Environmental Medicine (IUF) 120-hour Neural Progenitor Cell Migration Assay for Neuron Migration (NPC2b) (AID 2284300)
Procedure, shortened: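 Fetal human NPC spheres migrate on PDL/laminin during 120 h compound treatment; neuronal migration distance, glia-normalized, scored versus DMSO control.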

[14] = IUF_NPC3_neuronal_differentiation_120hr: Leibniz Research Institute for Environmental Medicine (IUF) 120-hour Neuronal Differentiation Assay (NPC3) (AID 2284301)
Procedure, shortened: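 Single 0.3 mm neurospheres from human fetal cortex were plated in differentiation medium containing test compound. Medium was half-replaced on day 3. After 120 h cells were fixed, immunostained and imaged, and neuronal fraction was scored against DMSO control.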

[15] = IUF_NPC4_neurite_length_120hr: Leibniz Research Institute for Environmental Medicine (IUF) 120-hour Neuronal Morphology Assay for Neurite Length (NPC4) (AID 2284302)
Procedure, shortened: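 Read-out is mean neurite length in µm of TUBB3-positive neurons, skeletonized from high-content fluorescence images after 120 h. Single 0.3 mm primary human neural progenitor spheres differentiated on poly-D-lysine/laminin under continuous compound exposure; DMSO was baseline.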

[16] = IUF_NPC4_neurite_area_120hr: Leibniz Research Institute for Environmental Medicine (IUF) 120-hour Neuronal Morphology Assay for Neurite Area (NPC4) (AID 2284305; active means hit-call score of the fitted dose curve at least 0.9, where 1 is the maximum)
Procedure, shortened: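 Neurite area is read out as the mean pixel area, excluding nuclei, of skeletonized TUBB3-positive neurons imaged after 120 h. Primary human neural progenitor spheres differentiated on poly-D-lysine/laminin with compound present from day 0. Activity was referenced to DMSO controls.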

[17] = IUF_NPC2-5_cytotoxicity_72hr: Cytotoxicity Assessment at 72 hours in the Leibniz Research Institute for Environmental Medicine (IUF) Neural Progenitor Cell Migration and Differentiation Assay for Cytotoxicity (NPC2-5) (AID 2284306; active means hit-call score of the fitted dose curve at least 0.9, where 1 is the maximum;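 further: LDH release into supernatant measured by resorufin fluorescence marking membrane damage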)
Procedure, shortened: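 Membrane integrity loss was scored from fluorescence (RFU) of resorufin generated by LDH in culture supernatant, 72 h after dosing. Differentiating human progenitor spheres received seven serial compound concentrations alongside a solvent control.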

[18] = IUF_NPC2-5_cytotoxicity_120hr: Cytotoxicity Assessment at 120 hours in the Leibniz Research Institute for Environmental Medicine (IUF) Neural Progenitor Cell Migration and Differentiation Assay (NPC2-5) (AID 2284307; active means hit-call score of the fitted dose curve at least 0.9, where 1 is the maximum)
Procedure, shortened: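 Membrane-integrity loss is quantified by LDH in supernatant after five days of exposure of migrating, differentiating human fetal NPC spheres; seven serially diluted concentrations are tested with DMSO kept at or below 0.1%.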

[19] = IUF_NPC2-5_cell_number_120hr: Cell Number Assessment at 120 hours in the Leibniz Research Institute for Environmental Medicine (IUF) Neural Progenitor Cell Migration and Differentiation Assay (NPC2-5) (AID 2284308);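 further: count of Hoechst-stained nuclei in migration zone around plated human neural progenitor spheres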
Procedure, shortened: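 Seven-point serial dilutions plus solvent control were applied to plated 0.3 mm hNPC spheres at differentiation start, with medium half-replaced at day 3. Nuclei positive for Hoechst in the migration zone were enumerated at 120 h.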

[20] = IUF_NPC2-5_viability_120hr: Viability Assessment at 120 hours in the Leibniz Research Institute for Environmental Medicine (IUF) Neural Progenitor Cell Migration and Differentiation Assay (NPC2-5) (AID 2284312)
Procedure, shortened: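 Alamar blue resorufin fluorescence read after 5 days of differentiation, with compound present from day 0 and replenished at day 3. Primary hNPC spheres on laminin-coated plates, 37C; seven concentrations plus solvent control, fitted against DMSO.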

Measured: outcome

F
inactive: all assays above
